This note sets out measurements from PubChem BioAssay AID463173 (ICCB-Longwood Screening Facility, Harvard Medical School, 2010).

The whole screen tested about 52,000 compounds, of which about 4,300 (8.3%) were called active. What follows is part of a selection rich in actives, with near analogues and random picks from the rest. Values without a mark were called inactive. Cut-off read from the data, not from the text of the source: active = survival mostly below about 52% (no sharp cut-off); inactive = mostly above about 56%.

The subject of the assay is DeltatarO mutant. Kind of assay: growth inhibition of S. aureus wild type versus tarO mutant, primary screen, teichoic acid synthesis inhibitors, RN4220, OD600 (AID 463173). To be noted: OD600, 18 h, hits give low values, screened at 18.75 µg/mL (by protocol).
Take `COc1ccc(C(=O)Nc2ccccc2)cc1S(=O)(=O)Nc1ccc(Br)cc1`: the survival is 78%.
With `Cc1c(C(=O)Nc2ccccc2F)sc2nc3n(c(=O)c12)CCC3` the figure was 87%; with `CCOc1ccc(-n2c(=O)c3c(C)c(C)sc3n(CC(=O)Nc3ccc(CC)cc3)c2=O)cc1`, 46% (active); with `COc1ccc(C2CC(=O)c3cc(-c4nc(-c5ccc(Cl)cc5)cs4)c(=O)[nH]c3C2)cc1OC` (centres undefined), 59%.
In the case of `CCN1C(=O)c2ccccc2S(=O)(=O)c2ccc(C(=O)NCc3ccc(C)cc3)cc21`, the survival was 61%.
For `O=S(=O)(NCCSc1nnnn1-c1ccccc1)c1ccc(F)cc1`, the survival is 76%.
On to `CCc1nc2ccccc2n1CCCCOc1ccc(C)cc1`, for which the survival is 1% (active).
With `Cc1ccc(S(=O)(=O)c2cn(CC(=O)Nc3ccc4c(c3)OCO4)c3ccccc3c2=O)cc1C`, the survival is 112%.
The value for `COc1cc(OC)cc(C(=O)Nc2cc(NC(=O)c3ccco3)ccc2OC)c1` was 83%.
With `O=C(Cn1ncc2c3ccccc3n(Cc3cccc(Cl)c3)c2c1=O)Nc1ccc(F)cc1F` the figure was 103%; with `COc1ccc(OC)c(NC(=O)COCc2cc(-c3ccco3)on2)c1`, 49%; with `CC1CCCN(CCCNC(=O)Cn2ncc3c([nH]c4ccccc43)c2=O)C1` (centres undefined), 94%.
`COc1ccc(C2C=C(c3ccc(C)cc3)Nc3c(C(=O)Nc4ccccc4)cnn32)cc1` (centres undefined): the survival was 53% (active).
Regarding `O=C(CC1N=C2c3ccccc3N=C(SCc3ccc(F)cc3)N2C1=O)NC1CCCCC1` (centres undefined), the survival was 124%.
With `O=C(NC1CCCCC1)C(c1cccs1)N(Cc1ccco1)C(=O)C1COc2ccccc2O1` (centres undefined) the figure was 96%; with `CCOc1ccccc1NC(=O)c1sc(-n2nc(C)c(CCC(C)C)c2C)nc1C`, 69%; with `O=C(Nc1nnc(S(=O)(=O)N2CCOCC2)s1)c1cccc(Br)c1`, 42% (active).
`CCOC(=O)Cn1c(=O)n(CC2CCCO2)c2nc(-c3ccc(C(C)C)cc3)nc(C(N)=O)c21` (centres undefined): the survival is 6% (active).
With `Cc1ccc(-c2nnc(Nc3cccc(O)c3)c3ccccc23)cc1S(=O)(=O)N1CCCCC1` the figure was 60%; with `COc1ccc(N2C(=O)C(CC(=O)Nc3ccccc3)N(CCC3=CCCCC3)C2=O)cc1` (centres undefined), 72%.
For `COc1ccc(C2(C(=O)N3CCCC3)CCCC2)cc1OC`, the survival is 89%.
With `CC(=O)c1cc2c(cc1N/C(=N/S(=O)(=O)c1ccc(C)cc1)c1ccc(Cl)cc1)OCO2`, the survival is 37% (active).
With `CCN1CCC(N(Cc2ccc(F)cc2)C(=O)Nc2cc(Cl)ccc2C(=O)OC)CC1`, the survival was 85%.
The value for `O=C(Nc1nnc(S(=O)(=O)N2CCN(c3ccc(F)cc3)CC2)s1)c1ccc(Cl)cc1` was 57%.
`Cc1ccc(-c2cnc(NCc3ccc(C(C)C)cc3)n2C)cc1`: the survival was -4% (active).
With `CCCCCNC(=O)c1c[nH]c2ccc(S(=O)(=O)N3CCC(C)CC3)cc2c1=O`, the survival is 97%.
The value for `CCC(C)NC(=O)CCCc1nnc2n(CC(C)C)c(=O)c3sccc3n12` (centres undefined) was 94%.
The value for `CCCOc1ccc(C2c3c(-c4ccccc4O)n[nH]c3C(=O)N2CCc2ccccc2)cc1OCC` (centres undefined) was 53%; that for `Cn1c(=O)c2c(nc(NCc3ccccc3)n2Cc2ccc(Cl)c(Cl)c2)n(C)c1=O` was 42%; that for `Cc1ccccc1CSCc1ccc(C(=O)NCCc2ccccc2)o1` was 83%.
On to `CC(C)NC(=O)c1ccc(Cn2c(SCc3ccc(F)cc3)nc3cccnc32)cc1`, for which the survival is 55%.
Regarding `O=C(Nc1cccc(-c2nc3ccccc3[nH]2)c1)c1ccccc1F`, the survival was 29% (active).
The value for `COC(=O)c1scc(-c2ccc(C)cc2)c1S(=O)(=O)N1CCN(c2ccccc2)CC1` was 72%; that for `COc1cccc(CNC(=O)CSC2=Nc3ccccc3N=C(c3ccc(F)cc3)C2)c1` was 117%; that for `CCc1nonc1NC(=O)c1oc2cc(C)c(C)cc2c1C` was 102%.
`COc1ccc(Cl)cc1NC(=O)C1CCN(S(=O)(=O)c2ccc3c(c2)CC(C)N3C(C)=O)CC1` (centres undefined): the survival is 92%.
With `Cc1cc(NC(=O)NCc2ccc3c(c2)CCN3C(=O)c2ccccc2)ccc1Br` the figure was 116%; with `CCOC(=O)c1ccccc1NC(=O)CN1CCCN(Cc2cccc(Cl)c2)S1(=O)=O`, 101%; with `COCCNc1nc2c(S(=O)(=O)c3ccc(C)c(C)c3)nnn2c2ccc(Cl)cc12`, 89%.
Turning to `CCOc1ccccc1CNC(=O)c1cccn1-c1nnc(N2CCCC2)s1`, the survival is 102%.
The value for `O=C(NCc1cccnc1)C(=O)NCC(c1cccnc1)N1CCN(c2ccccc2)CC1` (centres undefined) was 53%.
With `Cc1ccc(C(=O)Nc2c(C)nc3ccccn3c2=O)cc1C`, the survival is 69%.
With `COc1cccc(-c2noc(CCCC(=O)NCc3ccco3)n2)c1` the figure was 109%.
The value for `CCCNC(=O)Cn1nc(-c2ccc(C)cc2)c2cnc3ccc(CC)cc3c21` was 37% (active); that for `COc1ccc(Cn2ccn(Cc3cccc(OC)c3)c(=O)c2=O)cc1` was 46% (active); that for `O=C(NC1CCCCC1)C(Cc1ccccc1)N1C(=O)C2C3C=CC(C3)C2C1=O` (centres undefined) was 92%.
For `Cc1cccc(C)c1NC(=O)c1ccc2nc(CCc3ccccc3)oc2c1`, the survival was 69%.
With `CCC(C)NC(=O)c1ccc(Cn2c(=O)c3cccn3c3cccnc32)cc1` (centres undefined) the figure was 116%.
With `Cc1ccc2c(=O)cc(C(=O)Nc3c(C(=O)c4ccccc4)oc4ccccc34)oc2c1` the figure was 76%; with `Cc1nnc2c3ccccc3nc(Nc3ccc(F)cc3Cl)n12`, 83%.
For the molecule `CCCn1cc(S(=O)(=O)c2ccc(C)c(C)c2)c(=O)c2cc(F)c(N3CCC(C)CC3)cc21`, the survival is 67%.
For `CCc1cccc(NC(=O)CCC(=O)N2CCSc3ccccc32)c1`, the survival was 57%.
As to `CCN(c1ccccc1)S(=O)(=O)c1ccc(NC(=O)c2cc(=O)c3ccccc3o2)cc1`, the survival was 63%.
In the case of `Cc1ccc(-c2nc3cccnc3s2)cc1NC(=O)C(C)C`, the survival is 112%.
As to `Cc1ccc(C)c(-c2ccc(=O)n(Cc3ccc(F)cc3Cl)n2)c1`, the survival was 32% (active).
The value for `CCOC(=O)c1c(C)[nH]c(C)c1S(=O)(=O)NCC(=O)Nc1cc(C)ccc1OC` was 60%; that for `COCCNC(=O)c1ccc(-n2c(-c3ccccc3)cc3c2CCCCC3)cc1` was 110%.
The value for `O=C(CCn1nnc2ccccc21)N1CCC(O)(c2cccc(F)c2)CC1` was 81%.
The value for `Cc1c(NC(=O)c2cccc3c(Cl)cccc23)cccc1-c1nc2ccccc2o1` was 63%.
